In the library only some 1.2% were active in any assay of this set; here they are far more common.
PI4K2A block = PI4K2A (human) kinase inhibition. activity change, negative = inhibition, % at 76.9 µM. purified PI4K2A, ADP-Glo luminescence, 1 h; active compounds read low. AID 1346378. 0.13% of 420,000 active; in the data active = activity change below about -50%; inconclusive = mostly about -30% to -49%;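 note: -100% = wells without enzyme as full effect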
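Compounds are screened against recombinant PI4K2A using PI as substrate and ATP, the latter dispensed at 300 microM. Reactions run one hour at ambient temperature before ADP-Glo detection; full inhibition defined by wells lacking enzyme.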
RGS12 GoLoco inh = blocks human Gai1 binding to RGS12 GoLoco peptide, red readout; 0.44% of 230,000 active; Potency, µM (highest dose often 61.6 µM), for inactives: at the top dose activity, negative = inhibition, usual class: inhibitors; AID 880; Gai1:RGS12 GoLoco peptide FP, rhodamine, 10 min; P63096; active = well fitted inhibition curve with a large enough effect, not every such curve was filed as active; inactive = no such curve, though single readings can be large or run the other way; note: potency is the fitted concentration of half-maximal effect; nearly all actives have a fitted effect of over 30% in size
Target sequence (P63096 whole entry, looked up): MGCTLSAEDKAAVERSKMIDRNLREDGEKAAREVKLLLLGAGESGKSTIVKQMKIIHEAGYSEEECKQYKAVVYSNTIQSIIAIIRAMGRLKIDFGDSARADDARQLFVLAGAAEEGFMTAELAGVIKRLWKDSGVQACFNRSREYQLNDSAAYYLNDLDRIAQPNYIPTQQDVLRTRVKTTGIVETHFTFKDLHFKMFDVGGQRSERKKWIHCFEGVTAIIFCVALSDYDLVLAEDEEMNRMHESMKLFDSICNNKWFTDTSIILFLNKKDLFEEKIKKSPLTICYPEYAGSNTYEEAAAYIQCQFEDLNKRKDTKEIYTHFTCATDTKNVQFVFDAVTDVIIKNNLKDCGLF
Pin1 inh = inhibitors of human Pin1. Q13526. Pin1 FP peptide displacement, HiFluor488, 10 min. Potency, µM (top dose mostly 115 µM), inactives show top-dose activity, negative = inhibition, usual class: inhibitors. 0.009% of 390,000 active; active = well fitted inhibition curve with a large enough effect in the polarisation, with a control signal flat, not every such curve was filed as active; inconclusive = small, poorly fitted or top-dose-only effect, or effect the other way, or a change in a side signal; inactive = no such curve, though single readings can be large or run the other way; the % refers to the polarisation; note: potency is the fitted concentration of half-maximal effect
Target sequence (Q13526 whole entry, looked up): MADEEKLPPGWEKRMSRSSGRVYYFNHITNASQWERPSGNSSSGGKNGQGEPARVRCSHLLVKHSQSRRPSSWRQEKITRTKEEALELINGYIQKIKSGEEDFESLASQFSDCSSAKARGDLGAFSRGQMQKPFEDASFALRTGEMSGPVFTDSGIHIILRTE
GCN5L2 inh = GCN5L2 (KAT2A) acetyltransferase inhibition | GCN5L2 HAT assay, ThioGlo1 CoA-SH fluorescence | Potency, µM (top dose mostly 58.9 µM), inactives show at the top dose activity change, negative = inhibition, most hits filed as inhibitors | 0.21% of 390,000 active; note: potency is the fitted concentration of half-maximal effect
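ThioGlo1-coupled HAT assay: 20nM GCN5L2, 70uM acetyl-CoA, 75uM H3(1-25) peptide, pH 7.5. Fluorescence read at 340/540nm at start and after 20 min at room temperature.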
Tb PGK inh = inhibitors of T. brucei phosphoglycerate kinase; P07378; PGK/GAPDH coupled, Kinase-Glo luminescence, 60 min; Potency, µM (series often up to 57.5 µM), for inactives: top-dose activity change, negative = inhibition, actives largely listed as inhibitors; 0.043% of 380,000 active; AID 602233; note: potency is the fitted concentration of half-maximal effect; nearly all actives have a fitted effect of over 60% in size
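Recombinant glycosomal PGK reaction used 1,3-bisphosphoglycerate generated in-well by GAPDH (100nM final) in 100mM TEA pH 7.6, 5mM MgCl2, 0.01% Tween-20. After 60 minutes at room temperature, ATP was read by Kinase-Glo Plus luminescence end-point.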
PI5P4K alpha inh = inhibitors of human PI5P4K alpha; PI5P4Kalpha enzyme, ADP-Glo luminescence, 60 min; active compounds read low; P48426; max response, %; 1.2% of 330,000 active; AID 652105; active = max response of -50% or lower; inconclusive = between -30% and -50%; inactive = -30% or higher; note: value at the top dose of about 77 µM
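Compounds were pin-transferred onto PI5P4Kalpha and substrate in HEPES pH 7.4 buffer with EGTA, CHAPS and 5% DMSO. ATP (5 microM final) started the reaction, which ran 60 minutes at room temperature before ADP-Glo detection.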
Active calls of the source: *; i = inactive; ? = inconclusive; nt = no result shown; ! = not active in a repeat. Unless noted, calls come from the whole dose curve; as a rule, active = well fitted curve in the direction sought with a large enough effect; inconclusive = small, poorly fitted or top-dose-only effect, or another doubt; inactive = no such curve, though single readings can be large; an effect the other way counts as inactive or inconclusive. Unless noted, % is set by controls: 0 for no effect and ±100 for the full control effect.

SMILES	PI4K2A block	RGS12 GoLoco inh	Pin1 inh	GCN5L2 inh	Tb PGK inh	PI5P4K alpha inh
Cc1noc(C)c1C(=O)Nc1cc(S(=O)(=O)N2CCCCC2)ccc1N(C)C	5	nt	3%	-2%	-4%	-7
Nc1nc(SCC(=O)Nc2cccc(S(=O)(=O)N3CCCCCC3)c2)n[nH]1	0	21%	0%	-6%	-6%	2
COC(=O)NC(c1ccccc1)c1c[nH]c2ccccc12 (stereo unspecified)	nt	7%	nt	nt	nt	nt
CN1CCc2c(sc3c2C(=O)NC(c2ccccc2)N3)C1 (stereo unspecified)	-5	25%	?	-9%	3%	-10
CSc1nc(O)c(C(c2ccccc2)c2c(O)nc(SC)[nH]c2=O)c(=O)[nH]1	-3	nt	-5%	0%	1%	-53*
COc1ccc(NC(=O)N2CCCc3ccccc32)cc1	5	10%	1%	-2%	0%	nt
CN1/C(=C\C=[N+](C)c2ccccc2)C(C)(C)c2ccccc21	-4	4µM*	-2%	-16%	-10%	nt
COc1ccc(-c2cc3c(nn2)-c2ccccc2C3=O)cc1	-56*	0%	9%	-4%	?	?
NC(=O)c1ccsc1NC(=O)COC(=O)c1c(F)cccc1Cl	-1	nt	0%	-13%	-12%	-1
O=C(CN1C(=O)c2cccc3cccc1c23)Nc1ccc2c(c1)OCO2	0	18%	15%	3.5µM*	1%	nt
Cc1cc(C)cc(NC(=O)CSc2nc3ccccc3nc2N2CCCCC2)c1	0	nt	41%	35µM*	0%	12
O=C(NCCN1CCOCC1)c1ccccc1[N+](=O)[O-]	-4	-2%	-8%	-6%	3%	2
Cc1c(C)c2cc(Cl)c(O)c(CN3CCCC(C)C3)c2oc1=O (stereo unspecified)	1	10%	-9%	?	i	-3
Cc1csc(NC(=O)Cn2nc(C)c([N+](=O)[O-])c2C)n1	-2	1%	-6%	-2%	i	4
Clc1ccc(-c2noc(CCCc3ccccc3)n2)cc1	0	9%	0%	-3%	-2%	14
Cc1ccc(C)c(NC(=O)CSc2nc(-c3ccccc3Cl)nc3c2Cc2c(CO)cnc(C)c2O3)c1	2	nt	-8%	-3%	6%	nt
COCCn1c(C)cc(C(=O)COC(=O)c2ccc3ncsc3c2)c1C	-29	10%	7%	-19%	-5%	-58*
Cc1ccc(S(=O)(=O)NN=CC=CC=NNS(=O)(=O)c2ccc(C)cc2)cc1	-4	nt	nt	nt	3%	-61*
CCC(C)Oc1cc(-c2ccnc(Nc3cccc(Cl)c3)n2)ccn1 (stereo unspecified)	1	-7%	4%	-4%	3%	15
COc1ccc(/C=C2\CCn3c2nc2cc(C(=O)O)ccc2c3=O)cc1O	-8	2%	?	14%	-5%	-54*
Cc1cccc(CNc2ncnc3ccc(-c4ccoc4)cc23)c1	-2	12%	2%	?	-1%	nt
Cn1c(SCC(=O)Nc2ccc(C(=O)O)cc2)nc2scc(-c3ccccc3Cl)c2c1=O	1	nt	-5%	3%	-16%	-71*
COc1ccc(S(N)(=O)=O)cc1C(=O)NNC(=O)C1COc2ccccc2O1 (stereo unspecified)	3	nt	1%	1%	-10%	7
C=CC(=O)Nc1cccc(Oc2ccnc3[nH]ccc23)c1	2	nt	?	nt	7%	-72*
CCOC(=O)C1=C(COC(=O)COc2cc(C)ccc2C)NC(=O)NC1C (stereo unspecified)	-5	nt	-7%	-24%	6%	2
SMILES	PI4K2A block	RGS12 GoLoco inh	Pin1 inh	GCN5L2 inh	Tb PGK inh	PI5P4K alpha inh
Oc1ccc(/C=N/Nc2ccnc3cc(Cl)ccc23)c(O)c1O	-14	nt	?	-23%	-2%	-74*
CCCCN1C(=O)NC(c2cccc([N+](=O)[O-])c2)C(C(=O)OCC)=C1C (stereo unspecified)	-2	nt	-5%	nt	-1%	3
N#CC1=C(N)Oc2n[nH]c(-c3cccs3)c2C1c1ccoc1 (stereo unspecified)	-18	11%	-1%	-1%	-4%	-55*
O=C(Cc1ccc([N+](=O)[O-])cc1)Nc1cccc(C(F)(F)F)c1	-8	6%	?	-12%	11%	11
O=c1c(Cl)c(Cl)cnn1Cc1nnc(-c2ccc(Cl)cc2)o1	6	8%	?	-17%	-5%	-58*
Cc1ccc(-c2ccc(/C=N\NC(=O)c3cc4c(ccc5ccccc54)o3)o2)cc1[N+](=O)[O-]	-2	-2%	9%	-4%	-3%	?
C=CCSC1=N/C(=C\c2cc(OCC)c(OC(C)=O)c([N+](=O)[O-])c2)C(=O)S1	-3	-3%	nt	0%	-6%	-72*
COc1ccc(Cl)cc1C(=O)NNC(=O)C1COc2ccccc2O1 (stereo unspecified)	5	8%	0%	-7%	-4%	-60*
O=C(NCc1cccc(CNC(=O)c2ccco2)c1)c1ccco1	6	2%	1%	1%	-9%	nt
Cc1cc(/C=N/NC(=O)C(O)(c2ccccc2)c2ccccc2)c(C)n1-c1cccc(C(=O)O)c1	-4	86%	?	-20%	-12%	-51*
Cc1nc(SCC(=O)c2cccc([N+](=O)[O-])c2)n[nH]1	6	0%	-2%	-28%	4%	-63*
Cc1ccc(Cl)cc1N1CCN(C(=O)c2ccc(CS(=O)(=O)c3ccccc3C)o2)CC1	0	nt	10%	-8%	-2%	nt
CC1=NN(c2ccccc2)C(=O)C1/C=C1\NC(=S)NC1=O (stereo unspecified)	-12	61%	30%	-15%	-9%	-74*
CCOC(=O)C1=C(C)N(CCCC(=O)O)C(=O)NC1c1ccc([N+](=O)[O-])cc1 (stereo unspecified)	-2	-2%	-10%	0%	-1%	-86*
Cc1ccc2nc(N3C(=O)C(O)=C(C(=O)c4ccco4)C3c3cccs3)sc2c1 (stereo unspecified)	0	34%	?	?	nt	nt
O=C1/C(=C/c2ccc(O)c(O)c2)SC(=S)N1Nc1ccccc1	-11	265%	98%	-29%	-11%	-61*
Cc1nc(NCc2ccco2)c2oc3ccccc3c2n1	2	25%	-3%	-5%	-2%	-8
Cc1ccn2c(=O)c(C(=O)O)cnc2c1	2	7%	5%	-2%	-6%	1
COC(=O)CCC(=O)OC1(C)C(=O)C=C2C=C(c3ccc(C#N)cc3)OC=C2C1=O (stereo unspecified)	nt	3%	nt	nt	nt	nt
CCN1CCN(Cc2ccc(NC(=O)c3cc(NC(=O)c4cc(-c5ccc(OC)cc5)n[nH]4)cc(OC)c3)cc2C(F)(F)F)CC1	-2	5%	-10%	-5%	i	-67*
COc1ccc(C2=CC(=O)C=CC2=O)cc1	nt	3.5µM*	nt	13µM*	nt	nt
COc1ccc(C(=O)/C=C/c2ccc(OC)c(COc3ccccc3F)c2)cc1	0	17%	12%	-9%	i	8

Bioassay records deposited in PubChem BioAssay by National Center for Advancing Translational Sciences (NCATS).
